# Reference: PubChem BioAssay
# A number with no mark means an inactive call. Active and inactive are the calls of the source.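 Rule for the calls: active = inhibition above the hit cutoff set in the earlier primary screen (cut at about 27% in these data); inactive = the rest.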
# Target: Protein phosphatase methylesterase 1 (Homo sapiens) (UniProt Q9Y570)
# Experiment: PME-1 inhibitor activity retest, confirmation, biochemical, fluorescence polarization, FP-Rh probe, triplicate (AID 2171);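 note: 0% = enzyme with DMSO and 100% = wells lacking PME-1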
# Conditions: recombinant PME-1, FP-Rh probe fluorescence polarization; at 5.9 µM; active compounds read high
# Chain of Protein phosphatase methylesterase 1 (Homo sapiens) (Q9Y570 whole entry, looked up): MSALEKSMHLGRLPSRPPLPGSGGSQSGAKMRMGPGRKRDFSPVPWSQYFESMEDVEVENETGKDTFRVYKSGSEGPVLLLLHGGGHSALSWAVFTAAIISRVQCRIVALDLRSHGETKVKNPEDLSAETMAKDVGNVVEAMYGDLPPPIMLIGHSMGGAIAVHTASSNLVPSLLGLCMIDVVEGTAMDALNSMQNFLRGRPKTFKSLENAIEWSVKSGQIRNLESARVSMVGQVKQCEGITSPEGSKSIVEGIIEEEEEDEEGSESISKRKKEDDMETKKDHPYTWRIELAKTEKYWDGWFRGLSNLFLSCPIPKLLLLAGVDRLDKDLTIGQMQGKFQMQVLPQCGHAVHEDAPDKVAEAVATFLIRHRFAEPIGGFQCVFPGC
row,SMILES,inhibition
1,Cn1c(=N)n(CC(=O)c2ccc(Br)cc2)c2ccccc21,13.3%
2,COc1ccc(-c2nc(NC(=O)c3[nH]c(C)c(C(C)=O)c3C)sc2C)cc1,55% (active)
3,COc1cc(OC)c2cc(C(=O)N/N=C/c3ccccc3O)[nH]c2c1,19.1%
4,O=C1Nc2ccccc2/C1=N\N=C\C1=C(N2CCOCC2)C(=C\c2ccccc2)/CC1,24%
5,COc1ccccc1C(=O)NC(=S)Nc1cccc2cc(O)ccc12,17%
6,S=C(NCc1ccccc1)NCc1cccc(CNC(=S)NCc2ccccc2)c1,3.07%
7,COc1cc(N=Nc2cccc(S(N)(=O)=O)c2)c2ccccc2c1N,33.1% (active)
8,c1cc2c3c(cccc3c1)NC1(CCC3(CC1)Nc1cccc4cccc(c14)N3)N2,0.95%
9,O=C(Nc1ccc(Nc2ccccc2)cc1)Nc1ccccc1Cl,-2.21%
10,Nc1[nH]n(-c2ccccc2)c(=O)c1N=Nc1ccc2c(c1)OCO2,39.8% (active)
11,CCCCN(CC)CCCNC(=O)c1cn(CC)c2ccc(S(=O)(=O)N3CCc4ccccc4C3)cc2c1=O,59.1% (active)
12,CC1=NC(=O)C(N=Nc2cccc(O)c2)N1c1ccccc1 (centres undefined),24.1%
13,Nc1nonc1N/N=C/c1c(O)ccc2ccccc12,23.6%
14,CCCSc1nnc(NC(=O)c2sc3nc(-c4cccs4)ccc3c2N)s1,37.4% (active)
15,Cc1ccc(-n2c(O)c(/C=N/Nc3ccc(S(=O)(=O)N4CCOCC4)cc3[N+](=O)[O-])c3ccccc3c2=O)c(C)c1,37.9% (active)
16,O=c1nc(/C=C/c2cc([N+](=O)[O-])ccc2Cl)cc(C(F)(F)F)[nH]1,25.3%
17,COc1ccc(/C=c2\s/c(=C/C(=O)c3ccc(C)cc3)[nH]c2=O)c(OC)c1,18.9%
18,C=CCn1c(NS(=O)(=O)c2ccccc2)c(S(=O)(=O)c2ccc(C)cc2)c2nc3ccccc3nc21,8.89%
19,COc1ccc(NC(=S)NNc2ccc(S(=O)(=O)Nc3ccccc3C(=O)O)cc2[N+](=O)[O-])cc1,44.9% (active)
20,CCCCN(CC)CCCNC(=O)c1cn(C)c2ccc(S(=O)(=O)N(C)C3CCCCC3)cc2c1=O,14.5%
21,O=c1[nH]nc(CNc2ccc(O)cc2)c2ccccc12,8.74%
22,C=CCn1c(SCC(=O)N2CCCC2=O)nc2sc(CC)cc2c1=O,11.2%
23,c1ccc2sc(Nc3nc4cc5c(cc4s3)OCO5)nc2c1,49.7% (active)
24,CC(=O)Nc1ccc(Nc2nc(C)c([N+](=O)[O-])c(Nc3ccccc3)n2)cc1,19.7%
